From PubChem BioAssay
In the library only some 6.2% were active in any assay of this set; here they are far more common.
FMDV inh = blocks foot and mouth disease virus | FMDV antiviral cell-based qHTS | Potency, µM (titrated, usually from 57.9 µM), without a hit: at the highest dose activity change, negative = inhibition, hits mostly inhibitors | hit rate 1.2% among 410,000; calls by dose curve; tested in HEK293T cells; note: read-out not given here; potency is the fitted concentration of half-maximal effect; nearly all actives have a fitted effect of over 45% in size
HCMV inh = blocks human cytomegalovirus replication | HFF cells, HCMV-luciferase reporter, 72 h; active compounds read low | activity change, negative = inhibition, % at 57.5 µM | hit rate 4.5% among 410,000 | AID 1259415; in the data active = activity change below about -60%; inconclusive = no clear call, values can overlap the other calls; inactive = above about -39%
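Two-dose cell screen: HFF monolayers treated with compounds and infected with luciferase-expressing HCMV at 1 PFU/cell, 72 h at 37C, then lysed for luciferase measurement.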
Lassa entry inh = blocks Lassa virus binding to or entry into cells; Lassa virus pseudotype entry inhibition, cell reporter; Potency, µM (top dose mostly 37.9 µM), for inactives: at the top dose activity change, negative = inhibition, usual class: inhibitors; hit rate 1.2% among 300,000; AID 540256; calls by dose curve; tested in HEK293 cells; note: potency is the fitted concentration of half-maximal effect; nearly all actives have a fitted effect of over 50% in size
MARV entry inh = inhibitors of Marburg virus binding or cell entry; Marburg virus pseudotyped entry inhibition, cell reporter; Potency, µM (doses to about 37.8 µM), for the others: top-dose activity change, negative = inhibition, usual class: inhibitors; hit rate 1.8% among 300,000; calls by dose curve; tested in HEK293 cells; note: potency is the fitted concentration of half-maximal effect
The depositor's hits bear a star; [ ] = dose if it differs, or a comment. % is set by controls: 0 for no effect and ±100 for the full control effect.

CCOCC(=O)Nc1nc2ccc(OCC)cc2s1 was read as FMDV inh 29.5%, HCMV inh 79.6, Lassa entry inh inconclusive and MARV entry inh inconclusive.
Screening COc1ccc(/C=N/NC(=O)c2ccoc2C)cc1COc1ccc(Cl)cc1 returned FMDV inh 22.4µM*, HCMV inh 25.9, Lassa entry inh inconclusive and MARV entry inh inconclusive.
`CC(OC(=O)c1cc(Br)ccc1O)C(=O)Nc1ccc(S(=O)(=O)N2CCCC2)cc1` (stereo not given) gave FMDV inh 20µM*, HCMV inh -3.4, Lassa entry inh inconclusive and MARV entry inh inconclusive.
For Cc1cccc(N(C(=O)c2nsc(Cl)c2Cl)C(C(=O)NC2CCCC2)c2ccc(O)cc2)c1C (stereo not given) the results were FMDV inh -6.5%, HCMV inh inconclusive, Lassa entry inh 7.31µM* and MARV entry inh inconclusive.
For C=CCN1C(c2cccc(C(F)(F)F)c2)=CS/C1=C(\C#N)c1nnc(N2CCOCC2)n1-c1ccccc1 the results were FMDV inh -19.2% and HCMV inh -4.6.
For O=C(C1CC1)N1CCc2cc(Br)cc(S(=O)(=O)N3CCN(c4cccc(C(F)(F)F)c4)CC3)c21 the results were FMDV inh -1.2%, HCMV inh 14.5, Lassa entry inh 14.7%[46.1 µM] and MARV entry inh 2.1%[46.1 µM].
Screening COc1cccc(CNC(=O)Cn2nc(C)c3sc4ccccc4c3c2=O)c1OC returned FMDV inh -8.1%, HCMV inh -1.3, Lassa entry inh 1.5%[46.1 µM] and MARV entry inh -2.4%[46.1 µM].
`O=C1/C(=C\c2ccco2)SC(=S)N1Cc1ccccc1` gave FMDV inh -16.8%, HCMV inh -19.4, Lassa entry inh -14.1% and MARV entry inh 14.5%[46.1 µM].
For C=CCn1c(-c2ccc(Cl)cc2)cnc1SC(C)C(=O)NC(N)=O (stereo not given) the results were FMDV inh inconclusive, HCMV inh -73.8*, Lassa entry inh -4.8% and MARV entry inh -8.3%[46.1 µM].
Screening O=C(N/N=C/c1c(O)ccc2ccccc12)c1[nH]ncc1Br returned FMDV inh 64.1%, HCMV inh -98.6*, Lassa entry inh 16.4µM* and MARV entry inh inconclusive.
`Cc1ccc(N(CCC(=O)O)S(=O)(=O)c2ccc(C)cc2)cc1` gave FMDV inh 0.0%, HCMV inh -7.0, Lassa entry inh -10.7% and MARV entry inh inconclusive.
For COc1ccc(Cn2ccc3nc(C)c(C(=O)NCc4ccc(C)cc4)cc3c2=O)cc1 the results were FMDV inh inconclusive, HCMV inh -2.9 and Lassa entry inh -9.4%[46.1 µM].
`O=C(Nc1cccc([N+](=O)[O-])c1)c1cccc(C(=O)Nc2cccc([N+](=O)[O-])c2)c1` gave FMDV inh -23.4% and HCMV inh 73.9.
For CC(C)OCCCNC(=O)c1ccc(CSc2nc3cccnc3n2Cc2ccccc2)cc1 the results were FMDV inh -21.6%, HCMV inh -97.8* and Lassa entry inh 2.0%[46.1 µM].
Screening FC(F)(F)Oc1ccc(Nc2cc3[nH]c(-c4ccccc4)cc3cn2)cc1 returned HCMV inh -34.4.
CCOC(=O)Cc1csc(NC(=O)C2C3C=CC(C3)C2C(=O)O)n1 (stereo not given) was read as FMDV inh -2.6%, HCMV inh -101.5*, Lassa entry inh 21.9% and MARV entry inh 7.3%[46.1 µM].
Screening CCOC(=O)c1c(-c2ccc(OC)cc2)oc2ccc(OCc3ccc(Br)cc3)cc12 returned FMDV inh -10.5%, HCMV inh 23.7, Lassa entry inh 16.7%[46.1 µM] and MARV entry inh 11.7%[46.1 µM].
For CCOc1ccccc1NC(=O)c1c(NC(=O)Cc2ccccc2)sc2c1CCCC2 the results were FMDV inh 5.2%, HCMV inh 19.1 and Lassa entry inh -7.2%[46.1 µM].
Screening CC(C)Cc1ccc(CN2CCCC(NC(=O)c3cnc4ccccn4c3=O)C2)cc1 (stereo not given) returned FMDV inh inconclusive, HCMV inh -22.8, Lassa entry inh inconclusive and MARV entry inh -18.3%[46.1 µM].
For Cc1cc(C(=O)N/N=C/c2cc(Br)ccc2OC(=O)c2ccc(Br)cc2)n[nH]1 the results were MARV entry inh -4.8%.
Screening COc1cc2ncc(-c3ccccc3)nc2cc1OC returned FMDV inh -19.1%.
Screening CN1C(=O)N(c2ccccc2)[C@@H](Nc2nncs2)C1(C)C returned MARV entry inh -0.1%.
C=C(c1ccccc1Cl)[n+]1ccccc1 was read as FMDV inh -12.1%, HCMV inh -60.2*, Lassa entry inh -11.8% and MARV entry inh inconclusive.
Clc1ccc(-c2nnc(NC3=NCCCCC3)o2)cc1 was read as FMDV inh -87.2%, HCMV inh inconclusive, Lassa entry inh inconclusive and MARV entry inh 1.64µM*.
